Data on 55 molecules can be found in PubChem BioAssay AID1117319 (Southern Research Institute, 2015).

Each structure is given as a SMILES string. “And” between values parts separate entries of the source, which are not always exact repeats. Equal entries are not always repeated. In all, about 260,000 compounds went through this assay and about 1,500 (0.58%) were called active. Another 5% or so got no clear call; they are omitted. These entries were drawn from the full list. Entries with a potency or affinity are not part of this list. Unmarked numbers belong to inactive results.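 Rule for the calls: active = inhibition above a set limit at one or more doses, reproduced on every date tested; inconclusive = results disagree between test dates, or hit never tested in dose response; inactive = the rest.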

The experiment deals with Virion infectivity factor (Human immunodeficiency virus type 1 group M subtype B (isolate BH10)) + Virion infectivity factor (Human immunodeficiency virus type 1 group M subtype B (isolate BRU/LAI)) + Virion infectivity factor (Human immunodeficiency virus type 1 group M subtype B (isolate PCV12)) + Virion infectivity factor (Human immunodeficiency virus type 1 group M subtype B (isolate HXB2)) + DNA dC->dU-editing enzyme APOBEC-3G (Homo sapiens) (UniProt P69720+P69721+P69722+P69723+Q9HC16). Nature of the experiment: HIV-1 Vif–A3G interaction blockers – biochemical, TR-FRET, GST-Vif 1-94, biotin-A3G peptide, dose response retest, primary screen (AID 1117319).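 Note: Vif residues 1-94 fused to GST binding biotinylated APOBEC3G peptide 110-148; 0% = full assay without inhibitor and 100% = GST in place of GST-Vif.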 Conditions: TR-FRET GST-Vif / biotin-A3G peptide binding; stronger effect = higher value. (Time-resolved FRET reads energy transfer from a long-lived donor to a nearby acceptor.)
As a reminder, the inhibition is the relative decrease from the control value, in per cent. With `Cc1ccc(-c2cc(C(=O)NC3=NCCS3)c3ccccc3n2)cc1C`, the inhibition is -1.5%.
Under `O=S(=O)(CC=CCS(=O)(=O)c1ccccc1)c1ccccc1` stands -17%.
Under `Cc1nc2nc(C(F)(F)F)[nH]c2nc1C` stands 0.02%; under `CC(C)(C)NC(=O)C(c1ccc(F)cc1)N(Cc1ccco1)C(=O)CCC(=O)Nc1nccs1` (stereo not given), 5.5%.
Under `CN[C@@H](C)C(=O)NC[C@H]1O[C@@H](n2cnc3c(N)ncnc32)[C@H](O)[C@@H]1O` stands -3.01%; under `CC1(C)CC(=O)c2c(O)cc(O)cc2O1`, -0.4%.
Take `C/C=C(/C)C(=O)Nc1cccc(C2=NOC3(C2)C[C@@H](C(N)=O)N(C(=O)CC(c2ccccc2)c2ccccc2)C3)c1` (stereo not given in full): the inhibition is 24%.
Under `C/C=C\C(=O)Nc1cccc(C2=NOC3(C2)C[C@H](C(N)=O)N(C(=O)/C=C/CC)C3)c1` (stereo not given in full) stands 5.75%; under `CCC(=O)Nc1cccc(C2=NOC3(C2)C[C@@H](C(N)=O)N(C(=O)CC(c2ccccc2)c2ccccc2)C3)c1` (stereo not given in full), 7.06%.
Under `C/C=C(/C)C(=O)Nc1cccc(C2=NOC3(C2)C[C@@H](C(N)=O)N(C(=O)/C=C/CC)C3)c1` (stereo not given in full) stands 13.8%; under `CCC(C)(C(=O)NC1CCCCC1)N(Cc1cccs1)C(=O)Cc1cccs1` (stereo not given), 23.9%.
Regarding `COc1cccc(OC)c1NC(=O)C1CCCN1C(=O)Nc1cccc(Cl)c1` (stereo not given), the inhibition is -0.22%.
For `O=C(/C=C/c1cccc([N+](=O)[O-])c1)Nc1ccccn1`, the inhibition is 7.78%.
Regarding `CCOc1ccccc1NC(=O)COC(=O)COc1cccc2c1OC(C)(C)C2`, the inhibition is 2.02%.
`COC(=O)C(C)N1C(=O)S/C(=C\c2ccc(-c3ccc(C(=O)O)cc3C)o2)C1=O` (stereo not given): the inhibition was 15.9%.
On to `O=C(O)c1ccccc1-c1ccc(/C=C2\SC(=O)N(c3ccccc3)C2=O)o1`, for which the inhibition was 3.86%.
Under `Cc1cccc(-n2ccnc2SCC(=O)O)c1C` stands -0.53%; under `O=C(COc1ccc(Cl)cc1Cl)c1ccc[nH]1`, 19.3%; under `Cc1ccccc1OCC(=O)OCC(=O)c1ccc[nH]1`, 7.12%.
As for `Cc1ccnc(NC(=O)CCNC(=O)c2ccc(Cl)cc2)c1`, the figure is -5.97%.
Regarding `COc1ccccc1N1CCN(C(=O)CSc2nnc(NC(=O)C3CC3)s2)CC1`, the inhibition was 9.27%.
`CN1CCc2cc(Cl)c(O)cc2[C@@H](c2ccccc2)C1`: the inhibition is -6.09%.
As for `c1ccc(C2CNCCc3ccccc32)cc1` (stereo not given), the figure is -8.69%; as for `CCc1cccc(C)c1NC(=O)Nc1c(Br)cnn1C`, -8.57%; as for `Cc1ccc(S(=O)(=O)N2C[C@H]3[C@H]4C(=O)N(c5ccccc5)C(=O)[C@H]4C[C@H](OC(=O)NC4CCCC4)[C@@]3(O)C2)cc1`, -0.48%.
As for `CC(OC(=O)c1ccc2c(c1)OCCO2)C(=O)NC1CCCCC1C` (stereo not given), the figure is -7.15%.
Under `COc1cc(C=C2C(=O)c3ccccc3C2=O)ccc1O` stands -0.66%.
In the case of `COc1ccc(C=C2C(=O)c3ccccc3C2=O)cc1O`, the inhibition was 4.34%.
Under `CCOC(=O)C1=C(C)NC(SCC(N)=O)=C(C#N)C1c1cccs1` (stereo not given) stands -2.81%; under `C#CCSC1=C(C#N)C(c2cccs2)C(C(=O)OCC)=C(C)N1` (stereo not given), 8.23%; under `Cn1c(SCC(=O)Nc2sc3c(c2C#N)CCC3)nnc1C1COc2ccccc2O1` (stereo not given), 2.45% and 32%.
Consider `CCOC(=O)c1oc2ccccc2c1COC(=O)CNC(=O)c1cccc(C)c1`, for which the inhibition is -6.29%.
Under `CN(C)Cc1c(C(=O)N/N=C/c2cccc(OCc3ccccc3)c2)nnn1-c1nonc1N` stands 19.4%.
As for `CCN(CC)c1ccc(C(=O)NNC(=O)c2cccn2C)cc1`, the figure is 5.54%; as for `O=C(O)c1ccc2c(c1)CCCN2`, -1.03%; as for `O=S(=O)(c1ccc2c(c1)CCCN2)N1CCCCC1`, 8.06%.
As to `CCOc1ccc(NC(=O)CN2CCN(CC(=O)Nc3ccc(C(N)=O)cc3)CC2)cc1`, the inhibition was -3.98%.
Take `COc1ccc2c(c1)CC/C(=C/c1ccccn1)C2=O`: the inhibition is -2.19%.
Under `CCOc1ccc(/C=C/C2=Cc3c(sc(NC(=O)CSc4n[nH]c(N)n4)c3C#N)C(C)(C)C2)cc1` stands 1.67%.
Under `Cc1ccsc1/C=C/C1=Cc2c(sc(NC(=O)CSc3n[nH]c(N)n3)c2C#N)C(C)(C)C1` stands 22.1%; under `COC1C=COC2(C)Oc3c(C)c(O)c4c(O)c(c(CN5CCN(C)CC5)c(O)c4c3C2=O)NC(=O)C(C)=CC=CC(C)C(O)C(C)C(O)C(C)C(OC(C)=O)C1C` (stereo not given), 13.7%.
Under `CO[C@H]1C=CO[C@@]2(C)Oc3c(C)c(O)c4c(O)c(c(C=NN5CCN(C6CCCC6)CC5)c(O)c4c3C2=O)NC(=O)C(C)=CC=C[C@H](C)[C@H](O)[C@@H](C)[C@@H](O)[C@@H](C)[C@H](OC(C)=O)[C@@H]1C` stands -8.62%; under `CCCn1c2ccc(C)cc2c2nnc(SCCN3CCOCC3)nc21`, -4.1%.
`CC(C)N1CCC(=O)NC1=O`: the inhibition is 3.79%.
Under `O=C1CC(CSc2ccc(Cl)cc2)=NN1` stands -2.88%; under `Cc1ccc(SCC2=NNC(=O)C2)cc1`, 74.7%; under `COc1ccc(CCNC(=O)c2ccc(NS(=O)(=O)c3c(C)noc3C)cc2)cc1OC`, -8.32%.
As for `COc1cccc(C(=O)N[C@@H](CCSC)c2nc3ccccc3[nH]2)c1`, the figure is 5.58%; as for `N#CC1=C(N)C(C#N)(C#N)C(c2cccnc2)C2COCC=C12` (stereo not given), 0.31%.
Take `Cc1ccc(C2C3CSCC=C3C(C#N)=C(N)C2(C#N)C#N)cc1` (stereo not given): the inhibition is 8.68%.
Under `CCOC(=O)c1c(C)[nH]c(C(=O)OCC(=O)Nc2cccnc2Cl)c1C` stands -0.74%; under `O=C(CN1/C(=C(/O)c2ccccc2)C(=O)c2ccccc2S1(=O)=O)c1ccccc1`, -0.58%; under `Cc1ccc(C(=O)CN2/C(=C(\O)c3ccccc3)C(=O)c3ccccc3S2(=O)=O)c(C)c1`, 2.58%.
As for `COc1cccc(-c2nnc3sc(-c4ccco4)nn23)c1`, the figure is 5.27%; as for `c1coc(-c2nn3c(-c4ccco4)nnc3s2)c1`, 24.5%.
